The structures appear in SMILES notation. Active and inactive are the calls of the source. No stated cut-off is given here; in the data, active means inhibition above about 50%; inactive means the rest.

One may read the inhibition as the relative decrease from the control value, in per cent.

The target of the experiment is Prolyl endopeptidase-like (Mus musculus) (UniProt Q8C167). The experiment is described as follows: purified PREPL inhibitors, PREPL inhibitor project, biochemical, gel-based competitive ABPP, fluorescence, HTS hits (AID 624481). As to conditions: at 20 µM, hits give high values.
Sequence of Prolyl endopeptidase-like (Mus musculus) (Q8C167 whole entry, looked up): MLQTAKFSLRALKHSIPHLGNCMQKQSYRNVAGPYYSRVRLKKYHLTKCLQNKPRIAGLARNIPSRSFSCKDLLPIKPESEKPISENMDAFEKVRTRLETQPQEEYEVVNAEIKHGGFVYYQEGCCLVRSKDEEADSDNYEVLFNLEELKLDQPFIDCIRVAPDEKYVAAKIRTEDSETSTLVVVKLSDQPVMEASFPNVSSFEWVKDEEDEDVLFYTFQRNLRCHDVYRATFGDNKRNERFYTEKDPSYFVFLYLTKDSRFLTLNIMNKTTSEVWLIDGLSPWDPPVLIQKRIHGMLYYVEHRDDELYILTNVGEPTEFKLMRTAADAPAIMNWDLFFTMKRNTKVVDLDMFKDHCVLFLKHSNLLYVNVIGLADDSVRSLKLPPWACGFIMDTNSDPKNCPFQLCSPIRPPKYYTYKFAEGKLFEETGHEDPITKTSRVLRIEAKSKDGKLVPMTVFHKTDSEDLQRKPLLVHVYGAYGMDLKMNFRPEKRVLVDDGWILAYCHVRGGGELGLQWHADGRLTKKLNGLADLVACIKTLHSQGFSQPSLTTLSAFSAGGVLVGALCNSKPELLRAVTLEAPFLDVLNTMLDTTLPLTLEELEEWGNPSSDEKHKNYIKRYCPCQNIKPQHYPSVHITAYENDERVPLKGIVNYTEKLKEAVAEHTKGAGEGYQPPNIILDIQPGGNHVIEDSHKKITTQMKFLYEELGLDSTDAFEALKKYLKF
As for `C[N+](C)(CCCCCC[N+](C)(C)CCCN1C(=O)c2cccc3cccc(c23)C1=O)CCCN1C(=O)c2cccc3cccc(c23)C1=O`, the inhibition was -29% (inactive).

As for `CC(=O)n1cc([C@@H]2C=C(C(=O)N3CCN(C)CC3)O[C@H](OCc3ccc(CO)cc3)C2)c2ccccc21`, the inhibition is -55% (inactive).

`CCc1ccc(CNc2ccc3c(c2)ncn3C(C)(C)C)cc1`: the inhibition is -36% (inactive).

Turning to `COc1ccc(NC(=O)Nc2cccc3c2O[C@@H](CN(C)CC2CCCCC2)[C@@H](C)CN([C@H](C)CO)C3=O)cc1`, the inhibition is -79% (inactive).

On to `COc1cccc(C2=CC(c3ccc(N(C)C)cc3)n3nnnc3N2)c1` (stereo not drawn), for which the inhibition is -95% (inactive).

Regarding `O=C(CN1CCN(c2ccc(O)cc2)CC1)Nc1cc([N+](=O)[O-])ccc1Cl`, the inhibition is -53% (inactive).

Take `c1cncc(N=c2scc(-c3cccc4ccccc34)n2CCCn2ccnc2)c1`: the inhibition is -95% (inactive).

`CCC(CO)[n+]1c(C)cc(/C=C2\Sc3ccccc3N2Cc2ccccc2)cc1C` (stereo not drawn): the inhibition was -20% (inactive).

For `Nc1nc(-c2ccccc2)c(N=Nc2ccccc2Cl)s1`, the inhibition is -9% (inactive).

For `Cc1ccc(C)c(-c2nn(-c3cc(N4CCN(CCO)CC4)ccc3[N+](=O)[O-])c(=O)c3ccccc23)c1`, the inhibition is 7% (inactive).

For `Cc1cc(N2CCN(C)CC2)nc2ccc(NC(=O)CCC(=O)N3CCN(c4ccc([N+](=O)[O-])cc4)CC3)cc12`, the inhibition was -92% (inactive).

On to `COc1cc2c(cc1OC)C(Cc1ccc(O)c(Oc3ccc(C[C@H]4c5cc(OC)c(OC)cc5CCN4C)cc3)c1)N(C)CC2` (stereo partly drawn), for which the inhibition was 66% (active).

As to `COc1ccc(N2CCN(c3nc4c(c(=O)n(C)c(=O)n4C)n3Cc3ccccc3)CC2)cc1`, the inhibition is -47% (inactive).

The values above are taken from PubChem BioAssay AID624481 (The Scripps Research Institute Molecular Screening Center, 2012).
